According to PubChem BioAssay AID1159580 (chemical genetic matrix, 2015):
Out of some 5,500 compounds screened, about 2,000 (36%) were called active. About 18% were inconclusive and are not listed. Cut-off read from the data, not from the text of the source: active = normalized growth mostly below about 0.91 (no sharp cut-off); inconclusive = no clear call, values can overlap the other calls; inactive = mostly above about 0.92. This is one part of the list.

Assay: chemical genetic growth profiling, strain panel (AID 1159580);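 note: tested at 20 µM; growth read once vehicle control cultures reached saturation at 30 °C; 1 = growth at the plate median or of vehicle wells; lower values mean less growth of the strain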
Details: S. cerevisiae deletion strains, growth OD
[1] = locus YAL040C, strain CLN3, stronger effect = lower value
[2] = locus YCL061C, strain MRC1 (second series), stronger effect = lower value
[3] = locus YDR363W, strain ESC2, stronger effect = lower value
[4] = locus YER002W, strain NOP16, stronger effect = lower value
[5] = locus YGR229C, strain SMI1, stronger effect = lower value
[6] = locus YNL175C, strain NOP13, stronger effect = lower value
[7] = locus YNL197C, strain WHI3, stronger effect = lower value
[8] = locus YNL224C, strain SQS1, stronger effect = lower value
[9] = locus YOR083W, strain WHI5 (second series), stronger effect = lower value

Measured: normalized growth

O=C(O)CC[C@@H](C(=O)O)N1C(=O)c2ccccc2C1=O
inactive: [1] 0.987 | [2] 1.01 | locus YDR150W, strain NUM1, stronger effect = lower value 1 | [3] 0.987 | [4] 0.975 | [5] 1 | [6] 0.973 | [7] 0.976 | [8] 0.991 | [9] 1.06

CC(C(=O)O)c1ccc(CC2CCCC2=O)cc1 (stereo not drawn)
inactive: locus YAL013W, strain DEP1, stronger effect = lower value 0.985 | [1] 0.995 | [2] 1 | [3] 1 | [4] 0.988 | locus YGR078C, strain PAC10, stronger effect = lower value 1.02 | [5] 1.01 | locus YJR075W, strain HOC1, stronger effect = lower value 1.01 | locus YMR263W, strain SAP30, stronger effect = lower value 1 | locus YMR307W, strain GAS1, stronger effect = lower value 0.999 | locus YNL128W, strain TEP1, stronger effect = lower value 0.976 | [6] 1.01 | [7] 1.02 | [8] 0.979 | locus YNL322C, strain KRE1, stronger effect = lower value 1.01 | [9] 0.981 | locus YPL055C, strain LGE1, stronger effect = lower value 0.974 | locus YPL241C, strain CIN2, stronger effect = lower value 1.01
